Compound activity (PubChem BioAssay)
Compounds with a hit are over-represented: about 27% of the library has one in this group of screens.
Cav32 inh = human Cav3.2 channel inhibition, primary screen; O95180; Cav3.2-expressing cells, Fluo-4 calcium fluorescence FDSS; hits give low values; B-score at 10 µM; 100,000 compounds, 4% hits;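 active = single-dose well whose peak fluorescence ratio is a statistical outlier from its plate by either plate-standardised score or position-corrected B-score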
CYP2C9 activ = activators of human CYP2C9 | activation factor at 5 µM | P11712 | recombinant CYP2C9, luciferin-H conversion, luminescence; hits give high values; factor 1 = untreated enzyme, 0 = blocked | 96,000 compounds, 1.4% hits;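 active = activation factor of 2 or more for CYP2C9 at a 5 µM dose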;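 also: 0 = sulfaphenazole-blocked wells and 1 = vehicle-only wells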
CYP2C19 inh = blocks human cytochrome P450 2C19. 96,000 compounds, 21% hits. AID 778. CYP2C19 Supersomes, luciferin-H EGE luminescence, 30 min. P33261. inhibition, % at 5 µM;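 active = CYP2C19 inhibition above a set limit at 5 µM in the primary screen, cut at about 50% in these data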;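 also: plate controls were negative control wells for no effect and 2.5 mM tranylcypromine positive control for full effect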
CYP2C9 inh = inhibitors of human CYP2C9; CYP2C9 Supersomes, luciferin-H conversion, luminescence; inhibition, % at 5 µM; 96,000 compounds, 20% hits; AID 777;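 active = blocking of liver enzyme CYP2C9 beyond about 50% at 5 µM, limit read from the data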
CYP2C19 activ = activators of human cytochrome P450 2C19. recombinant CYP2C19, luciferin-H EGE luminescence; hits give high values; 0 = fully inhibited enzyme, 1 = untreated enzyme. activation factor at 5 µM. 96,000 tested, under 10 active. AID 1025;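 active = activation factor of at least 2 at 5 µM in the primary screen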;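 also: 0 = wells with 2.5 mM tranylcypromine and 1 = vehicle-only wells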
Starred values were filed as active, the others as inactive; x = not tested or not shown.

SMILES	Cav32 inh	CYP2C9 activ	CYP2C19 inh	CYP2C9 inh	CYP2C19 activ
O=c1c2c3c(sc2nc2n1CCCC2)CCCCC3	1.2	0.4	24	62*	0.8
CCCn1c(=O)c(C(=O)NCc2ccc(OC)c(OC)c2)c(O)c2ccccc21	-2.8	0.1	39	87*	0.6
COc1ccc(Br)cc1S(=O)(=O)N1CCCC1	-0.15	x	x	x	x
CC(Oc1ccccc1)c1ccnn1S(=O)(=O)c1ccccc1 (stereo unspecified)	-6.4*	0.4	43	64*	0.6
COc1cc2nc(SCC(=O)NCCc3ccccc3)n(Cc3ccco3)c(=O)c2cc1OC	0.78	0	66*	96*	0.3
Cc1cc(C(=O)NCCCN2CCN(c3cc(Cl)ccc3C)CC2)n(-c2ccccc2)n1	-4.7*	1	10	2	0.9
CC(O)[C@H]1CN=C(N)N1CCCCC1CCCCC1 (stereo partly specified)	2.1	x	x	x	x
Cc1nc2ccccn2c1/C(O)=C1\C(=O)C(=O)N(CCCn2ccnc2)C1c1ccncc1 (stereo unspecified)	0.3	0.8	7	24	0.9
Nc1nncn1C(=O)CCCN1C(=O)c2ccccc2C1=O	0.73	1	-4	-3	1
Cn1c(CCCNC(=O)c2ccccc2)nc2ccccc21	0.19	2.4*	32	-138	0.7
O=C(Nc1nc(-c2ccco2)c(-c2ccco2)s1)C1CC(=O)N(c2ccc3c(c2)OCCO3)C1 (stereo unspecified)	-2.8	0.1	71*	94*	0.3
Cc1ccc(C(C)C)cc1OCCOCCN1CCCC1	-0.018	1	12	-3	0.9
Cc1noc(C)c1COC(=O)CCCc1nc2ccccc2s1	-0.23	0.5	41	51*	0.6
CCOC(=O)c1cc(-c2ccc(N)cc2)sc1N	0.38	0.4	54*	59*	0.5
O=C(CSc1nnc(Cc2ccccc2)n1C1CCCCC1)N1CCOCC1	0.46	1	5	0	0.9
COc1cc(C2NC(=O)NC(C)=C2C(=O)OC(C)C)ccc1OC(=O)c1ccco1 (stereo unspecified)	-0.37	x	x	x	x
CCCCSc1ncc(C(=O)OCC)c(N)n1	-4.6*	x	x	x	x
COc1ccc(/C(N)=N/OC(=O)c2cccc([N+](=O)[O-])c2)cc1	-0.034	1.1	-9	-6	1.1
COCc1nnc(NS(=O)(=O)c2ccc(C)cc2)s1	0.84	0.5	-7	52*	1.1
CCCC(C)NCC(=O)Nc1ccccc1-c1ccccc1 (stereo unspecified)	-0.0036	0.6	65*	41	0.4
COc1ccc(Cn2nc(C)cc2C)cc1OC	-0.023	0.9	40	8	0.6
CC1=Nn2c(nc(-c3ccccc3)c2-c2ccccc2)NC(=O)C1Br (stereo unspecified)	0.81	1	11	-5	0.9
CC(=O)c1c(C)[nH]c(C(=O)N2c3ccccc3CC2C)c1C (stereo unspecified)	0.13	0.2	77*	78*	0.2
N#Cc1c(C(F)(F)F)cc(-c2ccco2)nc1SCc1ccccn1	-0.066	0.8	10	22	0.9
COc1cccc(NC(=S)N2CCN(C/C=C/c3ccccc3)CC2)c1	-4.9*	1	12	2	0.9
SMILES	Cav32 inh	CYP2C9 activ	CYP2C19 inh	CYP2C9 inh	CYP2C19 activ
Cc1cc(C)cc(OCC(O)CN2C(=O)NC(C)(C)C2=O)c1 (stereo unspecified)	0.016	0.6	72*	44	0.3
O=C(Nc1ccc(-c2nc3cc(NC(=O)c4cccs4)ccc3o2)cc1)c1cccs1	1.1	1	-3	-4	1
O=C(CSc1nc2ccccc2c(=O)n1-c1ccccc1)NCc1ccc2c(c1)OCO2	0.55	0.8	19	18	0.8
CCOC(=O)Cn1c(C)cc(=O)c2ccccc21	0.18	1	4	-4	1
COC(=O)c1ccccc1NC(=O)COC(C)=O	1	1	15	-3	0.8
CCCn1c(SCC(=O)N2CCc3ccccc32)nnc1-c1ccco1	0.38	0.8	49	19	0.5
CCOC(=O)C1=C(C)NC2=C(C(=O)CCC2)C1c1ccsc1 (stereo unspecified)	0.27	0.6	53*	39	0.5
